Compound activity from PubChem BioAssay.
This is a sample that favours compounds with a hit; in the whole collection about 0.37% have one here.
Rac1 wt modul = wildtype Rac1 GTP binding modulators, primary screen, biochemical, GST-Rac1 beads, flow cytometry, multiplex; fluorescent GTP binding; actives lie on both sides; 0 = cold GTP competed, 100 = untreated; GTP binding activity (% of control), % at 10 µM; hit rate 0.27% among 190,000;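 active = GTP binding activity at least 20 points away from the 100% control level, either lower or higher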
HRas wt GTP = modulators of GTP binding to HRas wildtype, primary screen, biochemical, bead-based flow cytometry, multiplex; GTP binding activity, % at 10 µM; AID 759, 2007; GST-Ras wt beads, Bodipy-FL-GTP binding; actives lie on both sides; hit rate 0.14% among 190,000;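 active = GTP binding activity at least 20% away from the 100% baseline, either lowered as inhibitor or raised as activator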
Target sequence (P01112 whole entry, looked up): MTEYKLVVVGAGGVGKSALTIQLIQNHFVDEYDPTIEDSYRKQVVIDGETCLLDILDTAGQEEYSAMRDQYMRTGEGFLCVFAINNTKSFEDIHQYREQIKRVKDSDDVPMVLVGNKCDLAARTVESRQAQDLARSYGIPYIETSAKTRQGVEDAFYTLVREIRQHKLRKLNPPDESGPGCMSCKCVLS
Cdc42 wt = modulators of GTP binding to wildtype Cdc42, primary screen, biochemical, multiplex bead flow cytometry, Bodipy-GTP. Cell division control protein 42 homolog (Homo sapiens), P60953. GST-Cdc42 beads; actives lie on both sides. percent activity (GTP binding), % at 10 µM. hit rate 0.2% among 190,000. AID 761, 2007;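 active = percent activity GTP binding at least 20 points away from the 100% baseline, either down as inhibitor or up as activator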;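 also: median bead fluorescence of bound Bodipy-FL-GTP at 100 nM; below 100% means less GTP binding so inhibitor and above means activator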
Target sequence (P60953 whole entry, looked up): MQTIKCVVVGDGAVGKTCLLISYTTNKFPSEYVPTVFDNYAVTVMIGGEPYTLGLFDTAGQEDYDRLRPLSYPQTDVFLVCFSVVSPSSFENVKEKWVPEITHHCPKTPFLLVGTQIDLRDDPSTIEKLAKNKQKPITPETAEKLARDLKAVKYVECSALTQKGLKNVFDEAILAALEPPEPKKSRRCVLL
Rac1 act GTP bind = GTP binding modulators of activated mutant Rac1, primary screen, biochemical, bead-based flow cytometry, multiplex, fluorescent GTP; GST-Rac1 activated beads; actives lie on both sides; 100% means binding = to untreated wells; hit rate 0.11% among 190,000; percent activity (GTP binding), % at 10 µM;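 active = GTP binding at least 20 percentage points away from the 100% baseline, in either direction, so actives lie on both sides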
Rab2 wt GTP = modulators of GTP binding to Rab2A wildtype, primary screen, biochemical, dog, bead-based flow cytometry, multiplex | GTP binding activity, % at 10 µM | hit rate 0.19% among 190,000 | GST-Rab2 wt beads, Bodipy-GTP binding;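 active = GTP binding activity at least 20 points away from 100%, either lowered or raised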
Rab7 wt modul = modulators of GTP binding to Rab7, primary screen, biochemical, wildtype, multiplex bead flow cytometry; GTP binding activity (percent of control), % at 10 µM; GST-Rab7 beads, fluorescent GTP binding; actives lie on both sides; untreated = 100%, excess cold GTP = 0%; AID 758, 2007; hit rate 0.055% among 190,000; Rab7 GTPase wild type (dog), Bodipy-FL-GTP binding;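 active = fluorescent GTP binding to Rab7 beads changed by at least 20 points from the 100% baseline, either direction, mostly lower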;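 also: median green fluorescence of bound Bodipy-FL-GTP per Rab7 bead population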
A number is an active result; [ ] = another dose, or the depositor's remark.

`Cc1ccc(Cn2c(=N)c(C(=O)NCc3ccco3)cc3c(=O)n4ccccc4nc32)cc1` gave Rac1 wt modul inactive, HRas wt GTP inactive, Cdc42 wt inactive, Rac1 act GTP bind inactive, Rab2 wt GTP inactive and Rab7 wt modul inactive.
CCNC(=O)c1cc2c(=O)n3cccc(C)c3nc2n(CCc2ccccc2)c1=N was read as Rac1 wt modul inactive, HRas wt GTP 71, Cdc42 wt 71, Rac1 act GTP bind inactive, Rab2 wt GTP 72 and Rab7 wt modul inactive.
Screening Cc1cccc(-c2nnc3n2N=C(c2ccccc2)CS3)c1 returned Rac1 wt modul inactive, HRas wt GTP inactive, Cdc42 wt inactive, Rac1 act GTP bind inactive, Rab2 wt GTP inactive and Rab7 wt modul inactive.
Screening NC(=O)COC(=O)c1cccc2c1-c1ccccc1C2=O returned Rac1 wt modul 72, HRas wt GTP inactive, Cdc42 wt 78, Rac1 act GTP bind inactive, Rab2 wt GTP 78 and Rab7 wt modul inactive.
`COc1cccc2c(SCC(=O)N/N=C/c3ccc(O)c(O)c3)cc(C)nc12` gave Rac1 wt modul 65, HRas wt GTP 79, Cdc42 wt 71, Rac1 act GTP bind inactive, Rab2 wt GTP 75 and Rab7 wt modul inactive.
Screening Cc1ccc(S(=O)(=O)N(C)C)cc1NC(=O)COC(=O)c1ccc(Cl)cc1 returned Rac1 wt modul 144[activator], HRas wt GTP inactive, Cdc42 wt inactive, Rac1 act GTP bind inactive, Rab2 wt GTP inactive and Rab7 wt modul inactive.
`CCNC(=O)COC(=O)COc1ccc(Cl)cc1C` gave Rac1 wt modul inactive, HRas wt GTP inactive, Cdc42 wt inactive, Rac1 act GTP bind inactive, Rab2 wt GTP inactive and Rab7 wt modul inactive.
Screening O=C(Nc1ccc(Cl)c(Cl)c1)Nc1nnc(CSc2ccccc2)s1 returned Rac1 wt modul inactive, HRas wt GTP inactive, Cdc42 wt inactive, Rac1 act GTP bind inactive, Rab2 wt GTP inactive and Rab7 wt modul inactive.
For Cc1nc(NCc2ccccn2)c2ccccc2n1 the results were Rac1 wt modul inactive, HRas wt GTP inactive, Cdc42 wt inactive, Rac1 act GTP bind inactive, Rab2 wt GTP inactive and Rab7 wt modul inactive.
Screening COc1cc2[nH]c(=S)nc(NCc3ccccn3)c2cc1OC returned Rac1 wt modul 76.0, HRas wt GTP inactive, Cdc42 wt inactive, Rac1 act GTP bind inactive, Rab2 wt GTP inactive and Rab7 wt modul inactive.
For OCCSc1nc(N2CCOCC2)nc(N2CCOCC2)n1 the results were Rac1 wt modul inactive, HRas wt GTP inactive, Cdc42 wt inactive, Rac1 act GTP bind inactive, Rab2 wt GTP inactive and Rab7 wt modul inactive.
Screening c1ccc(CN2CCN(CCOCCOc3cccc4ccccc34)CC2)cc1 returned Rac1 wt modul inactive, HRas wt GTP inactive, Cdc42 wt inactive, Rac1 act GTP bind inactive, Rab2 wt GTP 78 and Rab7 wt modul inactive.
Screening O=c1c2ccccc2nc2c3ccccc3c(NCc3cccnc3)nn12 returned Rac1 wt modul 69.0, HRas wt GTP 75.0, Cdc42 wt 72.0, Rac1 act GTP bind inactive, Rab2 wt GTP 72.0 and Rab7 wt modul inactive.
For COc1ccc(CNc2nc3c(c(=O)n(Cc4ccc(Br)cc4)c(=O)n3C)n2C)cc1 the results were Rac1 wt modul inactive, HRas wt GTP inactive, Cdc42 wt inactive, Rac1 act GTP bind 79, Rab2 wt GTP inactive and Rab7 wt modul inactive.
For CC1=Nn2c(nnc2-c2ccco2)SC1 the results were Rac1 wt modul inactive, HRas wt GTP inactive, Cdc42 wt inactive, Rac1 act GTP bind inactive, Rab2 wt GTP inactive and Rab7 wt modul inactive.
`O=C1OC(c2ccc(F)cc2)=C/C1=C\c1ccc([N+](=O)[O-])o1` gave Rac1 wt modul inactive, HRas wt GTP inactive, Cdc42 wt inactive, Rac1 act GTP bind inactive, Rab2 wt GTP inactive and Rab7 wt modul 124[activator].
